Among the data in PMC11102866, “Nucleosome-bound NR5A2 structure reveals pioneer factor mechanism by DNA minor groove anchor competition” are binding signal values, retold here.

Residue numbers refer to the chain shown, from its start. Names and notes keep the numbering of the source.

The target in assay [1] is NR5A2 wild type;histone octamer (Homo sapiens;, UniProt O00482;C0HKE1;Q6ZWY9;P84244;P62806 1-541;2-130;2-126;2-136;2-103, |). Description: SeEN-seq (EMSA of nucleosome library followed by sequencing); 0.8 uM human NR5A2; 20 mM Tris-HCl pH 7.5, 120 mM NaCl, 1 mM MgCl2, 10 uM ZnCl2, 1 mM DTT, 100 ug/ml BSA, room temperature, 30 min; 0.1 uM nucleosome library; high values mean tight binding. In general terms: Mobility shift assays separate free from complexed probe on a gel.

The target in assay [2] is mouse Nr5a2 wild type;histone octamer (Mus musculus;, UniProt P45448;C0HKE1;Q6ZWY9;P84244;P62806 1-560;2-130;2-126;2-136;2-103, |). In words: SeEN-seq (EMSA of nucleosome library followed by sequencing); 1.2 uM mouse Nr5a2; 20 mM Tris-HCl pH 7.5, 120 mM NaCl, 1 mM MgCl2, 10 uM ZnCl2, 1 mM DTT, 100 ug/ml BSA, room temperature, 30 min; 0.1 uM nucleosome library; high values mean tight binding.

B1: 32 (nucleosome)
DNA 1: ATCCTGGAGAATCCCGGTGCCGAGGCCGCTCAATTCAAGGCCAACAGCTCTAGCACCGCTTAAACGCACGTACGCGCTGTCCCCCGCGTTTTAACCGCCAAGGGGATTACTCCCTAGTCTCCAGGCACGTGTCAGATATATACATCCTGTGAT
DNA 2: ATCACAGGATGTATATATCTGACACGTGCCTGGAGACTAGGGAGTAATCCCCTTGGCGGTTAAAACGCGGGGGACAGCGCGTACGTGCGTTTAAGCGGTGCTAGAGCTGTTGGCCTTGAATTGAGCGGCCTCGGCACCGGGATTCTCCAGGAT
modifications: reconstituted with mouse histones H2A, H2B, H3.3 and H4
As for B1, the binding signal in assay [1] is 1.82 log2 enrichment (bound/unbound, relative to Widom 601); in assay [2], 1.7 log2 enrichment (bound/unbound, relative to Widom 601).

B2: 34 (nucleosome)
DNA 1: B1 DNA 1 with C36G, A37T, A38C, G39A, G40A, C41G, C42G, A43C, A44C, C45A
DNA 2: B1 DNA 2 with G109T, T110G, T111G, G112C, G113C, C114T, C115T, T116G, T117A, G118C
modifications: reconstituted with mouse histones H2A, H2B, H3.3 and H4
For the molecule B2, the binding signal in assay [1] was 1.32 log2 enrichment (bound/unbound, relative to Widom 601); in assay [2], 1.03 log2 enrichment (bound/unbound, relative to Widom 601).

B3: 33 (nucleosome)
DNA 1: B1 DNA 1 with C36T, A37C, G39A, C41G, A43C
DNA 2: B1 DNA 2 with T111G, G113C, C115T, T117G, G118A
modifications: reconstituted with mouse histones H2A, H2B, H3.3 and H4
For B3, the binding signal is 2.48 log2 enrichment (bound/unbound, relative to Widom 601) in assay [1] and 2.25 log2 enrichment (bound/unbound, relative to Widom 601) in assay [2].

B4: 38 (nucleosome)
DNA 1: B1 DNA 1 with C36G, A37G, A38T, G39C, C41T, C45G, A46G, G47C, T49A
DNA 2: B1 DNA 2 with A105T, C107G, T108C, G109C, G113A, C115G, T116A, T117C, G118C
modifications: reconstituted with mouse histones H2A, H2B, H3.3 and H4
For the molecule B4, the binding signal in assay [1] is 0.852 log2 enrichment (bound/unbound, relative to Widom 601); in assay [2], 0.628 log2 enrichment (bound/unbound, relative to Widom 601).

B5: 4 (nucleosome)
DNA 1: ATCCTGTCAAGGCCAGGTGCCGAGGCCGCTCAATTGGTCGTAGACAGCTCTAGCACCGCTTAAACGCACGTACGCGCTGTCCCCCGCGTTTTAACCGCCAAGGGGATTACTCCCTAGTCTCCAGGCACGTGTCAGATATATACATCCTGTGAT
DNA 2: ATCACAGGATGTATATATCTGACACGTGCCTGGAGACTAGGGAGTAATCCCCTTGGCGGTTAAAACGCGGGGGACAGCGCGTACGTGCGTTTAAGCGGTGCTAGAGCTGTCTACGACCAATTGAGCGGCCTCGGCACCTGGCCTTGACAGGAT
modifications: reconstituted with mouse histones H2A, H2B, H3.3 and H4
Consider B5, for which the binding signal in assay [1] is 4.82 log2 enrichment (bound/unbound, relative to Widom 601); in assay [2] it was 3.77 log2 enrichment (bound/unbound, relative to Widom 601).

B6: 35 (nucleosome)
DNA 1: B1 DNA 1 with C36G, A37G, A38T, G39C, G40A, C41A, C42G, A43G, A44C
DNA 2: B1 DNA 2 with T110G, T111C, G112C, G113T, C114T, C115G, T116A, T117C, G118C
modifications: reconstituted with mouse histones H2A, H2B, H3.3 and H4
As for B6, the binding signal in assay [1] is 0.694 log2 enrichment (bound/unbound, relative to Widom 601); in assay [2] it was 0.841 log2 enrichment (bound/unbound, relative to Widom 601).

B7: 39 (nucleosome)
DNA 1: ATCCTGGAGAATCCCGGTGCCGAGGCCGCTCAATTGGTCGTTCAAGGCCATAGCACCGCTTAAACGCACGTACGCGCTGTCCCCCGCGTTTTAACCGCCAAGGGGATTACTCCCTAGTCTCCAGGCACGTGTCAGATATATACATCCTGTGAT
DNA 2: ATCACAGGATGTATATATCTGACACGTGCCTGGAGACTAGGGAGTAATCCCCTTGGCGGTTAAAACGCGGGGGACAGCGCGTACGTGCGTTTAAGCGGTGCTATGGCCTTGAACGACCAATTGAGCGGCCTCGGCACCGGGATTCTCCAGGAT
modifications: reconstituted with mouse histones H2A, H2B, H3.3 and H4
On to B7, for which the binding signal in assay [1] was 0.783 log2 enrichment (bound/unbound, relative to Widom 601); in assay [2] it was 0.704 log2 enrichment (bound/unbound, relative to Widom 601).

B8: 44 (nucleosome)
DNA 1: B7 DNA 1 with T42A, C43G, A45C, G46A, G47T, C49A, T51G, A52G, G53C
DNA 2: B7 DNA 2 with C101G, T102C, A103C, G105T, C107A, C108T, T109G, G111C, A112T
modifications: reconstituted with mouse histones H2A, H2B, H3.3 and H4
As to B8, the binding signal in assay [1] is 2.41 log2 enrichment (bound/unbound, relative to Widom 601); in assay [2] it was 1.31 log2 enrichment (bound/unbound, relative to Widom 601).

B9: 45 (nucleosome)
DNA 1: B7 DNA 1 with T42A, C43G, A45C, G46A, C48T, T51A, A52G, A55C, C56A
DNA 2: B7 DNA 2 with G98T, T99G, T102C, A103T, G106A, C108T, T109G, G111C, A112T
modifications: reconstituted with mouse histones H2A, H2B, H3.3 and H4
Regarding B9, the binding signal in assay [1] is 0.761 log2 enrichment (bound/unbound, relative to Widom 601); in assay [2], 0.671 log2 enrichment (bound/unbound, relative to Widom 601).

B10: 40 (nucleosome)
DNA 1: B7 DNA 1 with T42A, C43T, A44C, G46A, C48G, A50C, T51A
DNA 2: B7 DNA 2 with A103T, T104G, G106C, C108T, T110G, G111A, A112T
modifications: reconstituted with mouse histones H2A, H2B, H3.3 and H4
Consider B10, for which the binding signal in assay [1] is 0.693 log2 enrichment (bound/unbound, relative to Widom 601); in assay [2] it was 0.706 log2 enrichment (bound/unbound, relative to Widom 601).

B11: 42 (nucleosome)
DNA 1: ATCCTGGAGAATCCCGGTGCCGAGGCCGCTCAATTGGTCGTAGATCAAGGCCACACCGCTTAAACGCACGTACGCGCTGTCCCCCGCGTTTTAACCGCCAAGGGGATTACTCCCTAGTCTCCAGGCACGTGTCAGATATATACATCCTGTGAT
DNA 2: ATCACAGGATGTATATATCTGACACGTGCCTGGAGACTAGGGAGTAATCCCCTTGGCGGTTAAAACGCGGGGGACAGCGCGTACGTGCGTTTAAGCGGTGTGGCCTTGATCTACGACCAATTGAGCGGCCTCGGCACCGGGATTCTCCAGGAT
modifications: reconstituted with mouse histones H2A, H2B, H3.3 and H4
With B11, the binding signal in assay [1] is 2.74 log2 enrichment (bound/unbound, relative to Widom 601); in assay [2], 2.07 log2 enrichment (bound/unbound, relative to Widom 601).

B12: 43 (nucleosome)
DNA 1: B11 DNA 1 with T45C, C46T, A47C, G49A, C51G, A53C, C54A
DNA 2: B11 DNA 2 with G100T, T101G, G103C, C105T, T107G, G108A, A109G
modifications: reconstituted with mouse histones H2A, H2B, H3.3 and H4
Take B12: the binding signal is 2.58 log2 enrichment (bound/unbound, relative to Widom 601) in assay [1] and 1.55 log2 enrichment (bound/unbound, relative to Widom 601) in assay [2].

B13: 36 (nucleosome)
DNA 1: ATCCTGGAGAATCCCGGTGCCGAGGCCGCTCAATTGGTTCAAGGCCACTCTAGCACCGCTTAAACGCACGTACGCGCTGTCCCCCGCGTTTTAACCGCCAAGGGGATTACTCCCTAGTCTCCAGGCACGTGTCAGATATATACATCCTGTGAT
DNA 2: ATCACAGGATGTATATATCTGACACGTGCCTGGAGACTAGGGAGTAATCCCCTTGGCGGTTAAAACGCGGGGGACAGCGCGTACGTGCGTTTAAGCGGTGCTAGAGTGGCCTTGAACCAATTGAGCGGCCTCGGCACCGGGATTCTCCAGGAT
modifications: reconstituted with mouse histones H2A, H2B, H3.3 and H4
For the molecule B13, the binding signal in assay [1] was 0.81 log2 enrichment (bound/unbound, relative to Widom 601); in assay [2], 0.77 log2 enrichment (bound/unbound, relative to Widom 601).

B14: 41 (nucleosome)
DNA 1: B11 DNA 1 with A44T, T45C, C46A, A48G, G50C, C52A, A53G
DNA 2: B11 DNA 2 with T101C, G102T, C104G, T106C, G108T, A109G, T110A
modifications: reconstituted with mouse histones H2A, H2B, H3.3 and H4
Turning to B14, the binding signal in assay [1] was 2.28 log2 enrichment (bound/unbound, relative to Widom 601); in assay [2] it was 1.87 log2 enrichment (bound/unbound, relative to Widom 601).

B15: 37 (nucleosome)
DNA 1: B13 DNA 1 with T39C, C40T, A41C, G43A, C45G, A47C, C48A
DNA 2: B13 DNA 2 with G106T, T107G, G109C, C111T, T113G, G114A, A115G
modifications: reconstituted with mouse histones H2A, H2B, H3.3 and H4
B15: the binding signal in assay [1] was 0.722 log2 enrichment (bound/unbound, relative to Widom 601); in assay [2] it was 0.546 log2 enrichment (bound/unbound, relative to Widom 601).
